Screening results as filed in PubChem BioAssay.
The list is not random: actives were taken first. Their share in the collection is about 5.1%.
S1P4 agonist: human S1P4 receptor agonism; activation, % at 4.98 µM; S1P4-expressing cell line, agonist reporter assay; AID 1509; 220,000 compounds, 0.35% hits; in the data active = activation above about 11%
Target sequence (O95977 whole entry, looked up): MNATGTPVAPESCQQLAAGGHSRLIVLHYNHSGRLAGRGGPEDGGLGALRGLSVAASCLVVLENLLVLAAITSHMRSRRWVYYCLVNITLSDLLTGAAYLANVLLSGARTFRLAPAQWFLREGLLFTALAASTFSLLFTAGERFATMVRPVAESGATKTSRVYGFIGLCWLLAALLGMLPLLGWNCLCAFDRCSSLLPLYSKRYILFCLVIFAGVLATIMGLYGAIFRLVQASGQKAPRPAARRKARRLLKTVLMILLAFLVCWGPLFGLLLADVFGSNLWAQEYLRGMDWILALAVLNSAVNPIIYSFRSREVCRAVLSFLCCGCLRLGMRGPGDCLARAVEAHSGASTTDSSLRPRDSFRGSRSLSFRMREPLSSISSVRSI
RAM inhibit: inhibitors of the yeast RAM network; S. cerevisiae dse1pr::URA3 reporter, 5-FOA growth OD615, 2 d; analog-sensitive cbk1-as2 kinase mutant strain; inhibition, % at 50 µM; 190,000 compounds, 1.8% hits; AID 868;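 active = inhibition above a set limit, 3 SD over mean compound inhibition, cut at about 8.4% in these data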;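 also: inhibition rescues growth on 5-FOA so higher OD means more RAM inhibition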
ROMK primary: human ROMK K+ channel modulation, primary screen. 130,000 compounds, 2% hits. P48048. B-score at 10 µM. Tet-inducible ROMK, thallium flux fluorescence; actives lie on both sides;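 active = signal ratio slope over the read window, or its plate-corrected B-score, at least 3 SD from the plate mean, either direction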;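 also: B-score of the F/F0 ratio slope over 7 to 12 s after thallium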
Cl transport mod: modulators of human KCC2 chloride dependent transport; Q9H2X9; KCC2 cells, thallium flux FluoZin-2 fluorescence; B-score of Tl+ flux slope (higher = more flux/activation; lower = inhibition) at 10 µM; 190,000 compounds, 2.2% hits; AID 1456;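 active = thallium flux slope and its plate-corrected score both differing from the plate sample mean at a set confidence after two filtering rounds, in either direction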;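 also: slope of fluorescence scaled to starting intensity during 10 to 20 s after thallium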
S1P3 antagonist: S1P3 (human) receptor antagonism; inhibition, % at 4.98 µM; CHO S1P3 NFAT-BLA reporter, FRET fluorescence, antagonist mode; 170,000 compounds, 0.27% hits; AID 485;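 active = inhibition above the plate cutoff, the mean inhibition of test wells on that plate plus 3 SD, cut at about 28% in these data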;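 also: cells challenged with S1P at its EC80 of 0.8 µM; blue over green emission ratio from cleaved BLA substrate after 4 h stimulation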
Target sequence (Q99500 whole entry, looked up): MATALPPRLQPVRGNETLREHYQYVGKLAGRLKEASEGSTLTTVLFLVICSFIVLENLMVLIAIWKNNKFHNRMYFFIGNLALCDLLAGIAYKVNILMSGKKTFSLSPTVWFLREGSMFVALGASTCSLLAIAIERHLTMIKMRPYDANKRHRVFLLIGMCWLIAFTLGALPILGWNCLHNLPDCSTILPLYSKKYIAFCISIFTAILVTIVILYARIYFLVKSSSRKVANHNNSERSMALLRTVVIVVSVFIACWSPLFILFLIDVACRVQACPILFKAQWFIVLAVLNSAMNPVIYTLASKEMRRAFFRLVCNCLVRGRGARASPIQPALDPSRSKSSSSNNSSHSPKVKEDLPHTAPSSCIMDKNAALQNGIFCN
S1P4 antagonist: antagonists of human S1P4 receptor; O95977; S1P4-expressing cells, antagonist mode, reporter read-out; inhibition, % at 4.98 µM; 220,000 compounds, 0.26% hits; in the data active = inhibition above about 29%
ROMK retest: human ROMK channel modulation, retest confirmation; normalized thallium flux (F/F0 slope) at 10 µM; 3,000 compounds, 54% hits; AID 1917; ROMK thallium flux, fluorescence ratio; hits give low values; shares compounds with ROMK primary;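 active = Flux at 10 µM at least 3 SD below or above vehicle control mean in one or both replicates; inconclusive = no clear call, values can overlap the other calls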
Large screens that a line does not name were inactive (follow-up assays come after a bar, where shown).

Cc1scc2c1N(C(=O)CN1CCN(C)CC1)c1ccccc1NC2=O	ROMK primary 3.1 | ROMK retest inactive
Cc1cccc(NCC(=O)N/N=C/c2ccc(Br)cc2)c1	none
Cc1ccc(S(=O)(=O)N2CCCCC2)cc1NC(=O)c1ccccn1	none (no result: RAM inhibit, ROMK primary)
O=C1/C(=C/c2ccc(O)c(O)c2)SC(=S)N1Nc1ccccc1	ROMK primary -2.03 | ROMK retest 0.0585
O=C(c1cccs1)c1no[n+]([O-])c1C(=O)c1cccs1	none (no result: ROMK primary) | ROMK retest 0.028
CCOc1cccc(C2C(C#N)=C(N)Oc3cc(C)[nH]c(=O)c32)c1OCC (stereo not given)	none (no result: RAM inhibit, ROMK primary)
O=C(O)c1ccc(Cn2cnc3scc(-c4ccccc4)c3c2=O)cc1	ROMK primary -6 | ROMK retest 0.055
CCN1CCCc2cc(CN(CCN3CCOCC3)C(=O)Nc3ccc(C)c(C)c3)ccc21	ROMK primary -3.5 (no result: S1P3 antagonist) | ROMK retest 0.056
COc1cccc(NC(=O)c2cccc(C)c2[N+](=O)[O-])c1	ROMK primary 4.3 | ROMK retest inactive
N#Cc1c2ccc(OCC(N)=O)cc2n2ccccc12	ROMK primary -3.19 | ROMK retest 0.0508
Cc1cccc(COCC(Cc2ccccc2)N2CCN(C(=O)c3cccc(Cl)c3)CCC2=O)c1 (stereo not given)	ROMK primary -2.93 | ROMK retest 0.0536
Cc1cc[n+](-c2[nH]c(=O)sc2/C=N/N=C(\[O-])c2ccccc2)cc1	none (no result: RAM inhibit, ROMK primary)
CCOCCCNC(=O)/C(C#N)=C/c1ccccc1F	ROMK primary -3.85 | ROMK retest 0.0516
Cc1cc(/C=C2\SC(=S)N(C)C2=O)c(C)n1-c1cccc(O)c1	none (no result: RAM inhibit)
Cc1cccc(C(=O)Nc2ccccc2SCC2CSc3nc4ccccc4c(=O)n32)c1 (stereo not given)	none (no result: ROMK primary, S1P3 antagonist)
COC(=O)C1=C(C(=O)OC)[C@@H]2N(Cc3ccccc3)c3ccccc3[C@@]23C[C@@H](C(=O)OC)N(C(=O)CC(C)C)C3=N1	none (no result: S1P4 agonist, RAM inhibit, ROMK primary, S1P3 antagonist, S1P4 antagonist) | ROMK retest inconclusive
CC1CCC2(CC1)NC(CO)(CO)CO2 (stereo not given)	none (no result: ROMK primary, S1P3 antagonist)
CCCOc1ccc(C2C(C(=O)/C=C/c3ccco3)=C(O)C(=O)N2CCN2CCOCC2)cc1OC (stereo not given)	none
OCCN(Cc1ccccc1)C(=S)Nc1ccc(Cl)cc1Cl	none
CCOCCCNC(=O)/C(C#N)=C/c1ccc(C(=O)OC)cc1	ROMK primary -2.16 | ROMK retest 0.0453
COCCNC(=O)C1CC(=O)N(c2ccc(OC)cc2)C1c1ccc(OC)cc1 (stereo not given)	none
CCOC(=O)c1ccc(NC(=O)C2(c3ccccc3)CCOCC2)cc1	none (no result: ROMK primary, S1P3 antagonist)
CCc1cc2c(nc1CC)CCN(CC/C(C)=N/OC[C@H]1O[C@H](c3ccccc3)C=C[C@@H]1Oc1ccc(OC)cc1)C2	ROMK primary -4.7 | ROMK retest 0.054
O=C(/C=C/c1ccco1)Nc1sc2c(c1C(=O)O)CCC2	none (no result: ROMK primary, Cl transport mod, S1P3 antagonist)
NC(N)=Nc1nc(-c2ccccc2)c2cc(F)ccc2n1	ROMK primary -3.7 | ROMK retest 0.06
Cc1onc(-c2ccccc2Cl)c1C(=O)NC(=S)NCCc1ccccc1	none
O=C(O)COc1ccc(/C=C/c2nc3ccc([N+](=O)[O-])cc3s2)cc1	none (no result: RAM inhibit, ROMK primary)
Cc1ccc(NC(=O)C(OC(=O)c2ccc(NC(N)=O)cc2)c2ccccc2)cc1Cl (stereo not given)	none (no result: ROMK primary)
CC(=O)c1sc(NC(=O)c2cc(=O)c3ccccc3o2)nc1C	ROMK primary 2.92 | ROMK retest inactive
Cc1cc(N2C(=O)C3CCC(c4ccccc4)CC3C2=O)no1 (stereo not given)	none
Oc1ccc(/C=N/N=C(c2ccccc2)c2ccccc2)c(O)c1O	none (no result: ROMK primary)
O=C(O)Cc1nn(Cc2ccc(Cl)cc2)c(=O)c2ccccc12	none
O=C(c1nc2ccccn2c1CN1CCC(Cc2ccccc2)CC1)N1CCCC1	none
CCN(CC)c1ccc(C=Nc2ccc(N(C)C)cc2)c(O)c1	ROMK primary -2.72 (no result: S1P3 antagonist) | ROMK retest inconclusive
CCOc1ccccc1N(CC(=O)N1CCOCC1)S(=O)(=O)c1ccc(SC)cc1	ROMK primary -7.38 | ROMK retest 0.0335
COc1cccc(C(=O)CSc2nnc(-c3cc(OC)cc(OC)c3)o2)c1	ROMK primary 1.09 (no result: Cl transport mod) | ROMK retest inconclusive
COC(=O)/C(=C/c1cn(C)c2ccccc12)[N+](=O)[O-]	none (no result: ROMK primary, S1P3 antagonist) | ROMK retest 0.0416
COc1ccc(NS(=O)(=O)c2ccc(NC(=O)c3ccc(N(C)S(C)(=O)=O)cc3)cc2)c(OC)c1	none (no result: ROMK primary)
COc1ccccc1CN=Cc1[nH]c2ccc(Br)c(Cl)c2c1O	ROMK primary -3.6 (no result: S1P3 antagonist) | ROMK retest 0.044
CC(C)(C)c1ccc(C(=O)N2CCCN(c3ccc([N+](=O)[O-])cn3)CC2)cc1	none (no result: RAM inhibit, ROMK primary)
Cc1cc(Br)ccc1NC(=O)CCSc1ccccc1	none (no result: S1P3 antagonist)
Cc1ccc(C(C)C)c(OCc2nn(CC(=O)c3ccc(OC(F)F)cc3)c3[n+]2CCCCC3)c1	ROMK primary -4.2 | ROMK retest 0.055
Cc1cc(/C=C(\C#N)C(=O)N2CCOCC2)c(C)n1C1CCCC1	none (no result: RAM inhibit, ROMK primary)
Cc1cc(/C=C2\Sc3ccccc3N2C)cc(C)[n+]1CC1CCCO1 (stereo not given)	ROMK primary -4.83 | ROMK retest 0.028
COc1ccc2nc(NC(=O)C3COc4ccccc4O3)sc2c1 (stereo not given)	none (no result: ROMK primary)
CCC(C)[C@H](NC(=O)NCc1ccc(S(N)(=O)=O)cc1)C(=O)O (stereo not given in full)	none (no result: RAM inhibit, ROMK primary)
COc1cc(/C=C2\SC(=S)N(NC(=O)c3cccnc3)C2=O)ccc1O	ROMK primary -4.24 (no result: RAM inhibit) | ROMK retest 0.0581
CN(CC1CCOCC1)C(=O)CC1C(=O)NCCN1Cc1ccc(-c2ccccc2)cc1 (stereo not given)	ROMK primary -4.13 | ROMK retest inactive
O=C(Nc1nc(-c2cccs2)cs1)c1ccco1	none
CCOCCCNC(=O)Cc1ccc(OC)c(OC)c1	none (no result: ROMK primary) | ROMK retest inactive
O=C(Nc1nnc(-c2ccccc2F)s1)C1CCN(S(=O)(=O)c2ccc(Cl)cc2)CC1	none (no result: ROMK primary) | ROMK retest inactive
CN(C)S(=O)(=O)c1ccc(C(=O)Nc2nc(-c3ccccc3)c(C(=O)c3ccccc3)s2)cc1	ROMK primary 1.15 | ROMK retest inactive
CCC(c1nnnn1C1CCCC1)N(Cc1cccs1)Cc1cc2cc(C)ccc2[nH]c1=O (stereo not given)	none (no result: ROMK primary)
O=C(/C=C/c1ccc(Cl)cc1)c1cccnc1	ROMK primary -8.1 (no result: S1P3 antagonist) | ROMK retest 0.043
CCN1CCN(c2ccc(S(=O)(=O)N(CC)CC)cc2[N+](=O)[O-])CC1	none
COc1cccc(/C=N/n2c(C)nc3ccccc32)c1OC	none | ROMK retest inactive
CCOc1cc(/C=C2/NC(=O)NC2=O)cc(Br)c1OCc1ccc(C(=O)O)cc1	none
COc1ccccc1NC(=O)CSc1nnnn1Cc1ccccc1	none (no result: Cl transport mod)
